Test results as given in the supplement of paper PMC9694430.

Columns and labels:
Assay in all cases: thermal shift delta Tm vs DMSO control; higher = stronger stabilization (binding)
Settings in all cases: 12.5 µM; protein concentration 2 µM
LOC_OS01G57100-cb003 = system: LOC_OS01G57100-cb003
In short: (§1)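 The melting temperature shift given here is a triplicate mean, measured against protein that received only DMSO. Melting temperatures came from Boltzmann fits of differential scanning fluorimetry data on E. coli-expressed, purified rice kinase domain constructs. Each 19.5 μl well contained 2 μM kinase, 100 mM potassium phosphate pH 7.5, 150 mM NaCl, 10% glycerol, 5 × SYPRO Orange and compound in DMSO. Plates were scanned from 25°C to 95°C at 0.05°C/s.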

LOC_OS01G60330-cb001 = system: LOC_OS01G60330-cb001
In short: as §1

LOC_OS01G60700-cb002 = system: LOC_OS01G60700-cb002
In short: as §1

LOC_OS01G63280-cb003 = system: LOC_OS01G63280-cb003
In short: as §1

LOC_OS01G67340-cb003 = system: LOC_OS01G67340-cb003
In short: as §1

LOC_OS01G70970-cb002 = system: LOC_OS01G70970-cb002
In short: as §1

LOC_OS02G07810-cb001 = system: LOC_OS02G07810-cb001
In short: as §1

LOC_OS02G08530-cb003 = system: LOC_OS02G08530-cb003
In short: as §1

LOC_OS02G14120-cb001 = system: LOC_OS02G14120-cb001
In short: as §1

LOC_OS02G17970-cb001 = system: LOC_OS02G17970-cb001
In short: as §1

LOC_OS02G45750-cb003 = system: LOC_OS02G45750-cb003
In short: as §1

LOC_OS02G54510-cb004 = system: LOC_OS02G54510-cb004
In short: as §1

LOC_OS03G04050-cb001 = system: LOC_OS03G04050-cb001
In short: as §1

LOC_OS03G12390-cb001 = system: LOC_OS03G12390-cb001
In short: as §1

LOC_OS03G27990-cb004 = system: LOC_OS03G27990-cb004
In short: as §1

LOC_OS03G50450-cb001 = system: LOC_OS03G50450-cb001
In short: as §1

LOC_OS03G50810-cb003 = system: LOC_OS03G50810-cb003
In short: as §1

LOC_OS04G35114-cb001 = system: LOC_OS04G35114-cb001
In short: as §1

LOC_OS04G38480-cb003 = system: T1, LOC_OS04G38480-cb003
T1 sequence (whole entry): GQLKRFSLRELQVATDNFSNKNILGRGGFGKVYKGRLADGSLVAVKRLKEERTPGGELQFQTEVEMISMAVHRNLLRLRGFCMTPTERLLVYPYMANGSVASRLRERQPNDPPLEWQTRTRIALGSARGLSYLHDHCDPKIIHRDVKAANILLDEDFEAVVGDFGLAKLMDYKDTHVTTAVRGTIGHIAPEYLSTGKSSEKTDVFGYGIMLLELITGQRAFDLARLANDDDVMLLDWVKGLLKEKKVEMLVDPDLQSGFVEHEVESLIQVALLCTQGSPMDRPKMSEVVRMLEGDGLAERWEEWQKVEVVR
In short: as §1

LOC_OS04G41100-cb001 = system: T2, LOC_OS04G41100-cb001
T2 sequence (whole entry): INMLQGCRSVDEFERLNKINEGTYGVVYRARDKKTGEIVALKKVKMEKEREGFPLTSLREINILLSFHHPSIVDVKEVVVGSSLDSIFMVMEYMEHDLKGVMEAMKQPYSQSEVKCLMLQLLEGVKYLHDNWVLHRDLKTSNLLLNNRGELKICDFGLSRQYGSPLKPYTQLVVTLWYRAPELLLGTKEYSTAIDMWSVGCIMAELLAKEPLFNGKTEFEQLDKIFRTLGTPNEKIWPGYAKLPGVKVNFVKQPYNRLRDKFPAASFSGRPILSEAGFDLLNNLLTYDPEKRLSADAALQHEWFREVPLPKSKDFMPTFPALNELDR
In short: as §1

| SMILES | thermal shift delta Tm (LOC_OS01G57100-cb003) [°C] | thermal shift delta Tm (LOC_OS01G60330-cb001) [°C] | thermal shift delta Tm (LOC_OS01G60700-cb002) [°C] | thermal shift delta Tm (LOC_OS01G63280-cb003) [°C] | thermal shift delta Tm (LOC_OS01G67340-cb003) [°C] | thermal shift delta Tm (LOC_OS01G70970-cb002) [°C] | thermal shift delta Tm (LOC_OS02G07810-cb001) [°C] | thermal shift delta Tm (LOC_OS02G08530-cb003) [°C] | thermal shift delta Tm (LOC_OS02G14120-cb001) [°C] | thermal shift delta Tm (LOC_OS02G17970-cb001) [°C] | thermal shift delta Tm (LOC_OS02G45750-cb003) [°C] | thermal shift delta Tm (LOC_OS02G54510-cb004) [°C] | thermal shift delta Tm (LOC_OS03G04050-cb001) [°C] | thermal shift delta Tm (LOC_OS03G12390-cb001) [°C] | thermal shift delta Tm (LOC_OS03G27990-cb004) [°C] | thermal shift delta Tm (LOC_OS03G50450-cb001) [°C] | thermal shift delta Tm (LOC_OS03G50810-cb003) [°C] | thermal shift delta Tm (LOC_OS04G35114-cb001) [°C] | thermal shift delta Tm (LOC_OS04G38480-cb003) [°C] | thermal shift delta Tm (LOC_OS04G41100-cb001) [°C] |
| --- | --- | --- | --- | --- | --- | --- | --- | --- | --- | --- | --- | --- | --- | --- | --- | --- | --- | --- | --- | --- |
| COc1cc2nccc(Oc3ccc(NC(=O)C4(C(=O)Nc5ccc(F)cc5)CC4)cc3)c2cc1OC | 1.05 | 2.17 | 1.12 | 1.29 | 0.96 | 1.37 | 1.4 | 1.21 | 5.23 | 0.76 | 1.97 | 1.19 | 0.5 | 0.4 | 0.27 | 0.3 | 0.76 | 1.45 | 2.61 | 0.93 |
| COc1cc2nccc(Oc3ccc(NC(=O)NC4CC4)c(Cl)c3)c2cc1C(N)=O [Lenvatinib (E7080)] | -0.21 | 1.52 | 1.38 | 0.36 | -0.21 | 0.67 | 0.65 | 1.11 | 0.02 | 0.27 | 0.65 | 0.49 | 0.79 | -0.1 | 0.31 | 0.39 | 0.26 | 1.09 | 0.48 | 0.18 |
| CC(C)N(CCC(=O)c1ccc2ccccc2c1)Cc1ccccc1 | 1.6 | -0.95 | 1.89 | -2.65 | -0.6 | -5.39 | 0.33 | -1.55 | -2 | 5.17 | -0.52 | -0.55 | 0.06 | -6.73 | -1 | 0.58 | -1.55 | -1.2 | 0.27 | 2.52 |
| Cc1c(NC(=O)OC[C@@H]2COCCN2)cn2ncnc(Nc3ccc4c(cnn4Cc4cccc(F)c4)c3)c12 | 0.24 | 1.47 | 1.55 | 0.59 | -0.1 | 0.39 | 0.88 | 0.86 | 0.51 | 0.42 | 0.67 | 0.27 | 0.42 | 0.69 | 0.14 | 0.45 | 0.15 | 1.04 | 1.85 | 0.82 |
| COc1cc(Nc2ncc3c(n2)-c2ccc(Cl)cc2C(c2c(F)cccc2OC)=NC3)ccc1C(=O)O [Alisertib (MLN8237)] | 0.2 | 0.56 | 0.66 | 0.76 | 0.39 | 0.83 | 0.08 | 0.3 | 4.62 | 0.21 | 2.28 | 4.54 | 0.09 | 0.11 | -0.26 | -0.33 | 1.53 | 2.39 | 0.2 | 0.09 |
| Cc1ccc(CNc2ncnc3ccc(-c4ccc(CO)o4)cc23)o1 | 1.69 | 0.84 | 0.78 | 0.26 | -0.04 | 0.37 | 0.27 | 1.61 | 3.01 | 1.11 | 1.72 | 0.02 | 0.46 | 1.65 | 0.24 | 0.03 | -0.19 | 4.83 | 0.75 | 1.05 |
| Cc1cc(F)c(Nc2ncnc3cc(OCc4ccccc4)ccc23)cc1O | 1.8 | 0.94 | 2.58 | 1.25 | 0.41 | 0.6 | 1.36 | 1.46 | 0.86 | 1.59 | 0.78 | 0.36 | 0.9 | 0.2 | 0.83 | 1.28 | 0.71 | 1.12 | 1.35 | -0.11 |
| NC(=O)c1ccc2nc(-c3ccc(Oc4ccc(Cl)cc4)cc3)[nH]c2c1 [Chk2 Inhibitor II (BML-277)] | -0.91 | 1.95 | -0.56 | 0.87 | 1.05 | 0.31 | -0.29 | 0.5 | 0.13 | 1.17 | -1.27 | -0.11 | 0.47 | 0.95 | 0.3 | 0.23 | 0.22 | 0.43 | 0.19 | -0.49 |
| CC[C@@](C)(Nc1ccnc(-c2c[nH]c3ncccc23)n1)C(=O)NCC(F)(F)F [Decernotinib (VX-509)] | 2.18 | 0.73 | 0.67 | 0.95 | 0.62 | 0.36 | 0.36 | 0.65 | 5.49 | 0.86 | 1.82 | 0.32 | 0.47 | 0.52 | 0.33 | 0.54 | 1.35 | 1.32 | 3.52 | 0.25 |
| COc1ccc(-c2cc3nccn3c(Nc3ncccc3C(N)=O)n2)cc1OC | 0.13 | 1.34 | 1.05 | 1.03 | 0.74 | 0.22 | 0.81 | 3.01 | 3.03 | 0.79 | 1.94 | 0.42 | 0.72 | 6.82 | 0.56 | 1.07 | 1.24 | 1.36 | 1.69 | 1.04 |
